Measured values reported in ChEMBL document CHEMBL3988442, “University of Dundee, Small-Polar-MMV Screening Library” (2021).
Among all 48,000 compounds or so, about 13,000 (27%) showed an effect of 50% or more. This is one part of the list.

Each compound was assayed on Wolbachia pipientis (assay: Anti-Wolbachia Cell-Based Screen). Conditions: 5 µM.
Type: functional
Set-up: scale not given: in the data most compounds retested in dose-response had high values
With `COc1ccc(C(=O)N2Cc3cc(C)ccc3OCC2CN(C)C)cc1.Cl` (configuration not stated) the “Percent Effect” value was 72.78%. `Cc1cc(C(=O)NCc2ccc(N3CCCC(C(N)=O)C3)cc2)[nH]n1` (configuration not stated) was tested, and the “Percent Effect” value was -1.321%. `Nc1nc(Cn2ccnc2-c2cc(CN3CCCC3)cs2)cs1` was tested, and the “Percent Effect” value was 4.037%. In the case of `COc1nc(N2CCN(C(C)=O)CC2)ncc1Br`, the “Percent Effect” value is reported as -6.459%. `CC[C@H]1CN(C(=O)C(C)(C)C)CC[C@H]1CC(=O)O` was tested, and the “Percent Effect” value was 0.9693%. In the case of `CN(C)c1ncc(NC(=O)c2cccc(Nc3cnn(C)c3)c2)cn1`, the “Percent Effect” value is reported as -2.232%. For `CCCNC(=O)CNc1cc(C#N)ccc1OCC`, the “Percent Effect” value was -1.533%. With `CS(=O)(=O)N1CCC(NCC2(N3CCOCC3)CCCCC2)CC1` the “Percent Effect” value was -12.17%. `Cc1noc(C2CCN(C(C)c3nc(C4CC4)no3)CC2)n1` (configuration not stated) was tested, and the “Percent Effect” value was 2.218%. `Cc1n[nH]c(C)c1Sc1ccccc1NC(=O)N1CCCC(C(N)=O)C1` (configuration not stated) was tested, and the “Percent Effect” value was -0.33%. `Cc1ccsc1C(=O)N1CCCn2nnc(Cn3cccn3)c2C1` was tested, and the “Percent Effect” value was -8.648%. In the case of `Cn1cc(C2CCCN2C(=O)c2cnc(-c3cccs3)s2)cn1` (configuration not stated), the “Percent Effect” value is reported as 79.27%. With `O=S(=O)(c1cccnc1)N1CCC(OCCCc2ccccc2)C1` (configuration not stated) the “Percent Effect” value was -0.692%. For `COC(=O)N(C)CCCC(=O)Nc1[nH]nc(-c2ccncc2)c1C`, the “Percent Effect” value was -7.715%. `Cc1ccc(NC2CCN(C(=O)c3ccc(C#N)cc3)CC2)nn1` was tested, and the “Percent Effect” value was 103.2%. In the case of `COCCOCCCC(=O)N1CCC(Cc2ccccc2OC)CC1`, the “Percent Effect” value is reported as -18.09%. With `Cl.c1cc(NCc2ccncc2)nc(C2CCCN2)c1` (configuration not stated) the “Percent Effect” value was 109.1%. `CCN1CCOCC12CCN(C(=O)C1CCC1)CC2.O=C(O)C(F)(F)F` was tested, and the “Percent Effect” value was 107.9%. In the case of `Cc1nnc2n1CCN(CCS(=O)(=O)c1ccccc1)C2`, the “Percent Effect” value is reported as 0.264%. With `Cc1ccc(CNCc2ccc(-n3nc(C)cc3C)nc2)cc1` the “Percent Effect” value was -14.48%. With `Cc1nnc(N2C[C@H](Oc3ccccn3)[C@H]3OCCC[C@H]32)s1.O=C(O)C(F)(F)F.O=C(O)C(F)(F)F` the “Percent Effect” value was -4.759%. With `CC(C)C1CN(S(=O)(=O)N(C)C)CCCN1Cc1ccc(F)cc1` (configuration not stated) the “Percent Effect” value was 3.4%. With `O=C(c1ccncc1)N1CCCN(Cc2nnc(C3CC3)o2)CC1` the “Percent Effect” value was -12.73%. In the case of `CC[C@@]1(O)CCN(C(=O)c2ccc(-n3cnnc3)cc2)C[C@H]1O`, the “Percent Effect” value is reported as 5.833%. With `CN(C)CC1CSCCCN1S(=O)(=O)c1ccc(C(F)(F)F)cc1` (configuration not stated) the “Percent Effect” value was 1.872%. With `Cc1[nH]c(-c2ccccc2)nc1C(=O)N1CCC(O)(CO)CC1` the “Percent Effect” value was -2.686%. In the case of `CCC(=O)N1CCC2(CC1)COc1ccccc1S(=O)(=O)N(C)C2`, the “Percent Effect” value is reported as 3.45%. With `CN(C)C(C(=O)N1CCSCC1)c1ccccc1F` (configuration not stated) the “Percent Effect” value was 0.1762%. With `COc1ccc(S(=O)(=O)NCCC(O)c2cc(C)oc2C)c(C)c1` (configuration not stated) the “Percent Effect” value was 2.617%. `COc1cc(CN(Cc2ccccn2)CC(C)C)cc2c1OCO2` was tested, and the “Percent Effect” value was -37.75%. `OC1CCCN(Cc2cn(CC3CCN(C4CCSCC4)CC3)nn2)C1` (configuration not stated) was tested, and the “Percent Effect” value was -15.38%. With `Nc1no[n+]([O-])c1C(=O)NCc1ccccn1` the “Percent Effect” value was 131.2%. For `Fc1cccc(CN2CCC3(CCCN3c3ncccn3)CC2)c1.O=C(O)C(F)(F)F`, the “Percent Effect” value was 103.6%. For `CC(C(=O)N1CCOCC1)N1CCN(Cc2nccn2C)CC1` (configuration not stated), the “Percent Effect” value was 114%. In the case of `CC(C)c1nc(CN(C)C(=O)c2ccccc2C2CCNC2)cs1` (configuration not stated), the “Percent Effect” value is reported as 31.56%. For `CC(C)CN1CCc2[nH]cnc2C12CCN(C(=O)c1cnn(C)c1)CC2`, the “Percent Effect” value was 18.71%. For `CN1CCC2(C=C(C(=O)N(C)C)c3ccccc32)CC1`, the “Percent Effect” value was 111.1%. For `CNC(=O)[C@@]12CCC3(CCN(C(=O)COC)CC3)[C@@H]1CN(S(C)(=O)=O)C2`, the “Percent Effect” value was 102.3%. `CCN1CC2(CC1=O)CN(C(=O)NC(C)C)CCN(C(=O)NC(C)C)C2` was tested, and the “Percent Effect” value was 115.2%. `O=C(O)C(F)(F)F.O=C([C@H]1COC[C@H]2CN(C3CCCC3)C[C@H]21)N1CCCO1` was tested, and the “Percent Effect” value was 3.277%. With `O=C(CCN1CCc2[nH]nc(C(F)(F)F)c2C1)Nc1ccccc1` the “Percent Effect” value was -5.362%. `CCCc1nc(N2Cc3cnn(Cc4ccc(F)cc4)c3C2)no1` was tested, and the “Percent Effect” value was 5.743%. In the case of `CC(C)C(Sc1nccn1C1CC1)C(=O)NCc1cccnc1` (configuration not stated), the “Percent Effect” value is reported as 93.78%. `Cc1[nH]c(=O)sc1S(=O)(=O)N1CCCC1C(=O)NCc1ccsc1` (configuration not stated) was tested, and the “Percent Effect” value was 1.823%. In the case of `Cc1ccc(CN2CCC3(CC2)CCN(Cc2ccco2)CC3)cc1.O=C(O)C(F)(F)F.O=C(O)C(F)(F)F`, the “Percent Effect” value is reported as 0.5302%. For `CC(=O)Nc1ccc2nn(C(C)C)cc2c1`, the “Percent Effect” value was 3.305%. With `Cc1nc(N)nc(C)c1Cc1nc(C2CC2)n[nH]1` the “Percent Effect” value was -31.49%. For `Cc1cc(CN2C[C@@H](C)[C@@]3(CCN(CC(=O)N(C)C)C3=O)C2)oc1C.O=C(O)C(F)(F)F`, the “Percent Effect” value was 15.48%. For `Cn1cc(CN2CCCC(CCc3ccc(F)cc3)C2)cn1` (configuration not stated), the “Percent Effect” value was 5.496%. For `CC(=O)N1C[C@@H](c2ccsc2)[C@@H]2CN(Cc3ccccc3Cl)CC[C@@H]21`, the “Percent Effect” value was 132.7%. `CN1CCN(c2ccc(NS(=O)(=O)c3ccc(Br)s3)cc2C(=O)O)CC1` was tested, and the “Percent Effect” value was 107.3%. `O=C(N[C@@H]1CCN(C(=O)C2CCOCC2)C[C@H]1O)c1ccccn1` was tested, and the “Percent Effect” value was 2.955%.
